# Calls of active or inactive are those of the source.
# Columns and labels:
# [1] = E. coli DRC41 culture turbidity changes, primary screen, E. coli filamentation inducer project, strain DRC41, OD650, 48 h (AID 1152);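 note: E. coli MC1000 strain DRC41 lacking acrAB efflux pump and sulA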; settings: E. coli DRC41 (acrAB sulA), higher = more signal, called active from +8 up or from −8 down
# [2] = small-molecule binders of probe aLefty1, primary screen, biochemical, small-molecule microarray, 635/667 nm fluorescence (AID 1153); settings: higher = more signal;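 note: score merges spot fluorescence with signal-to-noise ratio from the scanned slide images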
# [3] = PSAC antagonists in infected red cells, primary screen, cell-based, P. falciparum Indochina, OD700, 1 h (AID 1154); settings: P. falciparum Indochina infected RBC osmotic lysis, higher = more signal, called active from +8 up or from −8 down
# [4] = PSAC antagonists in infected red cells, primary screen, cell-based, P. falciparum Indochina, OD700, 2 h (AID 1155);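 note: lysis reports solute entry through the parasite surface anion channel PSAC; channel blockers reduce lysis of infected cells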; settings: P. falciparum Indochina infected erythrocytes, osmotic lysis OD700; higher = more signal, called active from +8 up or from −8 down
# [5] = osmotic lysis modulators in infected erythrocytes, primary screen, PSAC antagonist project, cell-based, P. falciparum Indochina, OD700, 3 h (AID 1156); settings: higher = more signal, called active from +8 up or from −8 down
# [6] = PSAC antagonists in infected red cells, primary screen, cell-based, P. falciparum Indochina, OD700, 18 h (AID 1157); settings: P. falciparum Indochina infected erythrocytes, osmotic lysis OD700, 18 h; higher = more signal, called active from +8 up or from −8 down
# [7] = modulators of S6 phosphorylation in cells, primary screen, cell-based, A549, cytoblot, luminescence, serum-stimulated (AID 1158); settings: A549 phospho-S6 cytoblot, 5 h, higher = more signal;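 note: serum-stimulated A549 lung adenocarcinoma cells; signal is phosphorylated S6 detected by cytoblot immunostaining with HRP secondary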
# [8] = molecular target: NADPH oxidase 2 (Homo sapiens) (UniProt P04839); assay: NOX2-dependent H2O2 signal modulators, primary screen, NOX inhibitor project, cell-based, HEK293-NOX2, PMA-stimulated, Amplex Red fluorescence (AID 1159); settings: 45 min, higher = more signal, called active from +8 up or from −8 down; note: test concentration not given here
# [9] = molecular target: NADPH oxidase 4 (Homo sapiens) (UniProt Q9NPH5); assay: NOX4-dependent H2O2 signal modulators, primary screen, NOX inhibitor project, cell-based, HEK293-NOX4, tetracycline-induced, Amplex Red fluorescence (AID 1160); settings: 45 min, higher = more signal, called active from +8 up or from −8 down
# [10] = molecular target: NADPH oxidase 5 (Homo sapiens) (UniProt Q96PH1); assay: NOX5-dependent H2O2 signal modulators, primary screen, NOX inhibitor project, cell-based, HEK293-NOX5, Amplex Red fluorescence (AID 1161); settings: HEK293-NOX5, ionomycin, 45 min, higher = more signal
# [11] = A549 cell viability effects, profiling panel, calcein-AM fluorescence, 48 h, basal (AID 1162); settings: higher = more signal; note: test concentration not given here
# [12] = adipocyte viability effects, profiling panel, cell-based, 3T3-L1 adipocytes, calcein-AM fluorescence, 48 h, basal (AID 1163); settings: 3T3-L1 adipocytes viability, higher = more signal; note: test concentration not given here
# [13] = HepG2 cell viability effects, profiling panel, calcein-AM fluorescence, 48 h, basal (AID 1164); settings: higher = more signal; note: test concentration not given here
# [14] = MM1S cell viability effects, profiling panel, calcein-AM fluorescence, 48 h, basal (AID 1165); settings: higher = more signal;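 note: viability of MM1S multiple myeloma cells under basal unstimulated conditions; test concentration not given here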
# [15] = basal RPMI8226 viability, no added stimulus, profiling panel, cell-based, calcein-AM fluorescence, 48 h, PK04 Diversity Set (AID 1166); settings: RPMI8226 myeloma viability, higher = more signal;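 note: cells grown under basal conditions without added stimulus; test concentration not given here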
# [16] = basal HepG2 mitochondrial membrane potential changes, profiling panel, cell-based, JC-1 fluorescence, 24 h, 100 nL compound (AID 1167); settings: higher = more signal; note: test concentration not given here
# [17] = basal 3T3-L1 adipocyte mitochondrial potential changes, profiling panel, cell-based, JC-1 fluorescence, 3T3-L1 adipocytes, 24 h, 100 nL compound (AID 1168); settings: JC-1 mitochondrial fluorescence, higher = more signal, called active from +8 up or from −8 down; note: test concentration not given here
# [18] = basal RPMI8226 mitochondrial membrane potential changes, profiling panel, cell-based, JC-1 fluorescence, 24 h, 100 nL compound (AID 1169); settings: RPMI8226 myeloma, JC-1 mitochondrial potential fluorescence, higher = more signal; note: test concentration not given here
# [19] = basal MM1S mitochondrial membrane potential changes, profiling panel, cell-based, JC-1 fluorescence, 24 h, 100 nL compound (AID 1170); settings: higher = more signal; note: test concentration not given here
# [20] = A549 lung cancer cell viability effects, profiling panel, resazurin fluorescence, 24 h, PK04 Diversity Set (AID 1171); settings: higher = more signal, called active from +8 up or from −8 down; note: test concentration not given here
# Sequence of NADPH oxidase 5 (Homo sapiens) (Q96PH1 whole entry, looked up): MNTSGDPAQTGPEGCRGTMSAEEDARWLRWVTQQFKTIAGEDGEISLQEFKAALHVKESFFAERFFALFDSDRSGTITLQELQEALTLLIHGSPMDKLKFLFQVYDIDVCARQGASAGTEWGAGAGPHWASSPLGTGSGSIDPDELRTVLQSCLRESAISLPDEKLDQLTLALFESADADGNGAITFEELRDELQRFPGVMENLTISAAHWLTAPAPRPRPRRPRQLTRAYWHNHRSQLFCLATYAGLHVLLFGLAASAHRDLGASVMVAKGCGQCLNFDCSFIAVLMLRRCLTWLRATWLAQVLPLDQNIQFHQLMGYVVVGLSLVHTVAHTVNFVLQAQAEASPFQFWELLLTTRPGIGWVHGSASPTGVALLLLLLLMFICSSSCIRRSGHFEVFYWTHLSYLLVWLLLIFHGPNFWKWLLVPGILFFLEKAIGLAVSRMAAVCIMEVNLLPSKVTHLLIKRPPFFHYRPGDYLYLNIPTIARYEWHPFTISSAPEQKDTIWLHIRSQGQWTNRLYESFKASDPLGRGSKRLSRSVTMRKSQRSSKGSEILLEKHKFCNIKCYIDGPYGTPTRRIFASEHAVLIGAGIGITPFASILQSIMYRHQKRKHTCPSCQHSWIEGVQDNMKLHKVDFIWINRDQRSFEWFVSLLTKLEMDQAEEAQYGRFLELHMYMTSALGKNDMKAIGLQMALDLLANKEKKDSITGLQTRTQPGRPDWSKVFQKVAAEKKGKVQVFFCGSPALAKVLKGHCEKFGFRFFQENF
# Sequence of NADPH oxidase 2 (Homo sapiens) (P04839 whole entry, looked up): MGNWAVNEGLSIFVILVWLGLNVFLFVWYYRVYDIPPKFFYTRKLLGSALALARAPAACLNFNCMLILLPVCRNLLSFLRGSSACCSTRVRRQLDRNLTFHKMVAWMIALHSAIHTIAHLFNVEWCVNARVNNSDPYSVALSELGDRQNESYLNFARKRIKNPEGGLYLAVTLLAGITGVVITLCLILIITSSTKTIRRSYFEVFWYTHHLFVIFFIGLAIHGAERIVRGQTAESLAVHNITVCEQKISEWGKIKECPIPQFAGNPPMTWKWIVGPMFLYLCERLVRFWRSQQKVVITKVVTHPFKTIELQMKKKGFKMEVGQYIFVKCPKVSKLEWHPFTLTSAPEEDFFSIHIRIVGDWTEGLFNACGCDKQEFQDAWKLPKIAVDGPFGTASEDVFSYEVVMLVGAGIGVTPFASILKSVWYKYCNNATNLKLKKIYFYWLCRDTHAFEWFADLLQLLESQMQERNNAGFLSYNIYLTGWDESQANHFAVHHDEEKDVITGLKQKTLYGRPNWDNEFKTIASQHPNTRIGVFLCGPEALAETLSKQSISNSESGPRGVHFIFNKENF
# Sequence of NADPH oxidase 4 (Homo sapiens) (Q9NPH5 whole entry, looked up): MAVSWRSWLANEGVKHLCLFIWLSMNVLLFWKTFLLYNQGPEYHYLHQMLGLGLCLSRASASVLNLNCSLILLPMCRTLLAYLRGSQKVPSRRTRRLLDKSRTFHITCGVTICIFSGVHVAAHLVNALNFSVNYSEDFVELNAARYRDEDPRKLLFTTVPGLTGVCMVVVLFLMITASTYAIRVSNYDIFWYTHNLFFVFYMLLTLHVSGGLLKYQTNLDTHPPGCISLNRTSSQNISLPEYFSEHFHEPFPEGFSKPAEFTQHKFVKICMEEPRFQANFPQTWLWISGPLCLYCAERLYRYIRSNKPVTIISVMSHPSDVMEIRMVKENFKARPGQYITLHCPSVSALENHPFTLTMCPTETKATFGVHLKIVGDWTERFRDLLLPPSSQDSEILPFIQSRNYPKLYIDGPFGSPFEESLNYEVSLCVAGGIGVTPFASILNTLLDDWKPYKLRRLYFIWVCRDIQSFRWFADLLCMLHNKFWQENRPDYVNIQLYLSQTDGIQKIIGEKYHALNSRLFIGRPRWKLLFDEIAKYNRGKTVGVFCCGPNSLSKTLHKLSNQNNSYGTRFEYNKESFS
SMILES,z-score [1],composite z-score [2],z-score [3],z-score [4],z-score [5],z-score [6],z-score [7],z-score [8],z-score [9],z-score [10],z-score [11],z-score [12],z-score [13],z-score [14],z-score [15],z-score [16],z-score [17],z-score [18],z-score [19],z-score [20]
O=C1C2C=CC(C(O)Cc3ccccc3)N(n3cnnc3)C2C(=O)N1Cc1ccccc1 (stereo not given),-1.07 (inactive),0.333,1.78 (inactive),1.06 (inactive),1.04 (inactive),0.587 (inactive),-0.309,-0.112 (inactive),-1.69 (inactive),-1.36,-0.182,0.549,-0.065,-0.304,-1.11,-0.532,-0.533 (inactive),0.395,1.24,-1.29 (inactive)
C=C(C)[C@@H]1CC=C(C(O)C2C=CC3C(=O)N(c4ccccc4)C(=O)C3N2Nc2ccccc2)CC1 (stereo not given in full),-0.59 (inactive),1.33,8.1 (active),2.94 (inactive),1.09 (inactive),1.73 (inactive),-0.798,-0.653 (inactive),-3.06 (inactive),-2.48,1.62,-0.63,1.16,-0.646,-1.05,-1.95,-0.27 (inactive),-0.45,-0.31,0.296 (inactive)
COCCOC(=O)N1C(=O)[C@@]2(c3cc(C#CCC(C(=O)OC)C(=O)OC)ccc31)[C@H](c1ccccc1OCCO)N1[C@H](c3ccccc3)[C@H](c3ccccc3)OC(=O)[C@H]1[C@@H]2C(=O)NC[C@H](O)c1ccccc1,-0.165 (inactive),0.557,1.95 (inactive),1.35 (inactive),-0.0048 (inactive),0.781 (inactive),0.213,1.57 (inactive),1.07 (inactive),1.41,-0.0256,0.821,0.015,-3.44,-3.9,-0.187,2.16 (inactive),-0.776,-1.81,-0.55 (inactive)
CC1CC/C=C\[C@H]2OC34C=CCN(C(C)(C)C)C(=O)[C@H]3N(CCO)C(=O)[C@@H]4C2C(=O)O1 (stereo not given in full),0.583 (inactive),-0.0611,2.16 (inactive),0.518 (inactive),-0.474 (inactive),0.31 (inactive),0.615,1.36 (inactive),0.126 (inactive),2.57,-0.986,1.09,-0.593,1.16,-0.197,-0.669,-0.354 (inactive),-0.0147,0.927,0.283 (inactive)
CC1(C)C2C=C(C(O)C3C=CC4C(=O)NC(=O)C4N3Nc3ccc(Cl)cc3Cl)C[C@@H]1C2 (stereo not given in full),-4.41 (inactive),0.265,3.33 (inactive),0.916 (inactive),-2.43 (inactive),1.19 (inactive),-1.38,-0.197 (inactive),-5.57 (inactive),-3.46,-2.48,-0.88,-1.8,-3.73,-4.1,-4.27,-0.803 (inactive),-1.14,-1.04,-1.85 (inactive)
Cc1ccc([C@@H]2C[C@@H](Sc3ccccc3)[C@H](C(=O)O)CN2S(=O)(=O)c2ccc(C)cc2)cc1,-1.07 (inactive),0.481,1.87 (inactive),0.835 (inactive),-1.16 (inactive),0.759 (inactive),-0.512,2.06 (inactive),-1.97 (inactive),-0.41,-0.687,0.154,-0.316,-0.681,-3.33,-1.2,-0.183 (inactive),-0.268,0.928,0.39 (inactive)
O=C(NCCO)C1=C[C@H](Oc2ccccc2I)[C@@H](O)[C@H](N(Cc2ccco2)C(=O)Cc2ccccc2)C1,-0.673 (inactive),0.0752,0.877 (inactive),0.799 (inactive),1.1 (inactive),0.304 (inactive),0.202,1.34 (inactive),0.254 (inactive),0.351,-0.22,1.31,-0.902,0.426,-1.94,-0.217,-0.166 (inactive),-0.084,0.559,-1.35 (inactive)
CC(CO)N1C(=O)[C@@H]2C3C(=O)OCCC/C=C\[C@H]3OC23C=CCN(C(C)(C)C)C(=O)[C@@H]13 (stereo not given in full),0.458 (inactive),-0.0984,0.943 (inactive),0.752 (inactive),2.51 (inactive),0.477 (inactive),-0.0054,0.89 (inactive),-0.437 (inactive),0.886,-0.241,-0.557,0.775,1.41,0.995,0.285,0.521 (inactive),-0.458,-1.26,-0.717 (inactive)
COC(=O)c1c(CC[C@@H](CO)NC(=O)NCCn2cc(C3(O)CCCC3)nn2)oc(C(C)=O)c1C(=O)OC,-1.2 (inactive),-0.403,2.06 (inactive),0.474 (inactive),1.29 (inactive),0.533 (inactive),-0.359,-0.278 (inactive),0.233 (inactive),-0.666,-0.298,0.154,0.122,0.454,0.206,-0.0184,-0.543 (inactive),0.586,-0.152,-0.957 (inactive)
CCCCCN1CC=CC23O[C@@H]4/C=C\CCC(C)OC(=O)C4[C@H]2C(=O)N(C(C)CO)[C@@H]3C1=O (stereo not given in full),0.585 (inactive),0.0077,0.901 (inactive),-0.356 (inactive),0.847 (inactive),0.355 (inactive),-0.0749,0.642 (inactive),-0.2 (inactive),1.84,0.342,0.287,0.356,0.508,0.311,0.558,-0.00375 (inactive),0.724,-0.759,1.02 (inactive)
C=CCN1C(=O)[C@]2(O[C@H](CCn3cc([C@H](O)c4ccccc4)nn3)[C@@H]([Si](C)(C)c3ccc(OC)cc3)[C@@H]2C)c2cc(N3CCC3=O)ccc21,0.894 (inactive),0.188,3.76 (inactive),1.05 (inactive),2.62 (inactive),0.721 (inactive),2.02,0.632 (inactive),-0.709 (inactive),-1.74,-0.668,0.87,-1.39,-2.05,-2.95,2.75,0.85 (inactive),-0.949,0.507,-1.71 (inactive)
O=C1c2ccccc2[C@](Cc2ccccc2I)(C(=O)NCCN2CCOCC2)[C@H](c2ccc(CO)cc2)N1Cc1ccccc1Cl,0.065 (inactive),0.559,11.7 (active),1.47 (inactive),1.01 (inactive),0.818 (inactive),-0.0261,-0.136 (inactive),0.707 (inactive),0.608,0.537,0.261,0.63,-1.66,-1.88,1.77,-0.585 (inactive),-0.273,0.918,0.928 (inactive)
C=CCOC(=O)[C@H]1[C@@H]2C(=O)O[C@@H](c3ccccc3)[C@@H](c3ccccc3)N2[C@@H](c2ccc(OCCOC(=O)[C@@H]3C[C@@H]4C(=O)N[C@@H](CCCCNC(C)=O)C(=O)N4[C@@H]3c3ccc(O)cc3)cc2)[C@]12C(=O)Nc1ccccc12,-0.226 (inactive),0.379,3.21 (inactive),1.61 (inactive),4.15 (inactive),0.841 (inactive),-0.0842,1.56 (inactive),0.962 (inactive),0.576,-0.41,1.85,-0.578,-0.0774,-0.133,-1.7,0.703 (inactive),-0.611,-0.95,-1.57 (inactive)
O=C(c1ccccc1)N1C(=O)[C@]2(COC(c3ccc(OCCCO)cc3)=N2)Cc2ccccc21,-0.788 (inactive),0.638,27.1 (active),17.8 (active),3.39 (inactive),1.35 (inactive),-0.394,-0.0343 (inactive),0.0715 (inactive),-1.69,-0.525,0.6,-0.92,-1.72,-3.77,-1.23,-0.03 (inactive),-1.26,-1.49,-0.272 (inactive)

# Reference: PubChem BioAssay
